According to ChEMBL document CHEMBL3988442, “University of Dundee, Small-Polar-MMV Screening Library” (2021):
Out of some 48,000 compounds screened, about 13,000 (27%) showed an effect of 50% or more. Some of the results follow.

These compounds were tested on Wolbachia pipientis (assay: Anti-Wolbachia Cell-Based Screen). Settings: 5 µM.
Type: functional
Set-up: scale not given: in the data most compounds retested in dose-response had high values

Row | SMILES | Percent Effect
1 | CCC(NC(=O)Cn1ccc(=O)n(C)c1=O)c1ccccc1OC (stereo not drawn) | 2.411%
2 | O=C(NCC1OCCc2cn(CC3CC3)nc21)c1ccsc1 (stereo not drawn) | -6.452%
3 | O=C(NCCc1csc(-c2cnccn2)n1)c1cnn[nH]1 | -5.851%
4 | CC(NC(N)=O)C(=O)Nc1ccc(OCc2cccc(F)c2)c(F)c1 (stereo not drawn) | -7.991%
5 | CS(=O)(=O)CCN(CC1CCCO1)C1CCCC1 (stereo not drawn) | -6.798%
6 | Cc1ccc(S(N)(=O)=O)cc1C(=O)NC1CCCN(C)C1 (stereo not drawn) | 108%
7 | Cn1cc(C(=O)Nc2ccc(CN3CCOCC3)cn2)cn1 | -16.87%
8 | Cc1cc(C)c(CNC(=O)NCc2nnc3n2CCCC3)c(=O)[nH]1 | -2.933%
9 | CN(CC(=O)N1CCCC1Cn1cccn1)C1CC1 (stereo not drawn) | -6.628%
10 | CCOc1ccc(CNC(C)c2ccc3[nH]c(=O)[nH]c3c2)cc1 (stereo not drawn) | 115.8%
11 | O=C(Nc1cc(N2CCOCC2)ncn1)c1cnccn1 | -2.836%
12 | COCC(=O)NCc1cccc(OCCN(C)C2CCOCC2)c1 | -0.3867%
13 | CC(C)(C)c1c[nH]c([C@@H]2COCCN2C2CCOCC2)n1 | 1.318%
14 | CCOC(=O)CC1CCCCN1C(=O)CCc1cc(Cl)no1 (stereo not drawn) | -3.772%
15 | OC[C@@H]1CCCN1Cc1cn(C2CCN(C3CCCC3)CC2)nn1 | -5.2%
16 | c1cnnc(NCC2CN(CCN3CCCCC3)CCO2)c1 (stereo not drawn) | -1.688%
17 | CC(C)c1nn(C)c(N(C)C)c1CNCC(O)c1ccccc1 (stereo not drawn) | 92.25%
18 | Cc1cc(C)c2c(c1)C1(CC(=O)Nc3c1cnn3C(C)C)C(=O)N2 (stereo not drawn) | -4.592%
19 | Cc1ccc(C(=O)N(C)CC(=O)Nc2cccc(C)n2)cn1 | -9.643%
20 | OC1(CN2CCCC2)CCCN(c2ncnc3[nH]cnc23)C1 (stereo not drawn) | -10.69%
21 | CN(C)C(C(=O)NCC1(O)CCCCC1)c1c(F)cccc1F (stereo not drawn) | -3.857%
22 | CC(C1CCN(Cc2cnn(C)c2C2CC2)CC1)N1CCN(C)CC1 (stereo not drawn) | -5.459%
23 | CN(C)c1nc(O)cc(C2CCN(C(=O)Cc3ccccn3)C2)n1 (stereo not drawn) | 148.4%
24 | CCn1cc(Br)c(C(=O)NCc2cnn(C)c2)n1 | 103.9%

Row | SMILES | Percent Effect
25 | CCc1n[nH]c(C(=O)N2CCC3(CCCN(CCOC)C3=O)C2)c1C (stereo not drawn) | 116.4%
26 | CNc1nc(C(=O)N2CCCN(c3ccnc(C)c3)CC2)cs1 | 103.6%
27 | Cc1ccnc(NC(=O)c2ccc(Br)o2)c1 | -3.231%
28 | CC(C)(C)NC[C@@H]1CCC[C@@H]2CN(Cc3csnn3)C[C@@H]21.O=C(O)C(F)(F)F.O=C(O)C(F)(F)F | 1.989%
29 | Cc1ccc(C(=O)N2CCn3cc(CN4CCCCC4)nc3C2)o1.O=C(O)C(F)(F)F | 18.27%
30 | CCCc1cc(C(=O)N(C)Cc2cccc3cnccc23)n(C)n1 | -5.635%
31 | CC(C)(CNCc1ccc(OCc2cscn2)cc1)C(N)=O.Cl | 0.3922%
32 | CC(O)c1cccc(-n2c(CCC(=O)O)nc3ccccc32)c1 (stereo not drawn) | 17.57%
33 | COCCCC1(CO)CCCN(Cc2cccc(C#N)c2)C1 (stereo not drawn) | 1.897%
34 | c1cc(CN2CCC(Cc3noc(C4CC4)n3)CC2)c2c(c1)OCO2 | 85.87%
35 | Cc1cnc(C(=O)N2C[C@H]3CC[C@@H]2CN(S(=O)(=O)N(C)C)C3)cn1 | -4.38%
36 | CCN(CC1CCOC1)C(=O)c1cc(F)ccc1N1CCN(C)CC1 (stereo not drawn) | 87.35%
37 | CC(c1ccccc1)N1CCC(NC(=O)CCc2ccsc2)CC1 (stereo not drawn) | 5.953%
38 | O=C(O)c1ccc(N2CCC(Oc3ccc(Cl)cc3)CC2)nc1 | 7.355%
39 | O=C(CCn1cncn1)N1CCCC1c1noc(C2CC2)n1 (stereo not drawn) | 89.8%
40 | Cn1nc(C#N)c2c1CN(C(=O)c1ccsc1)CCC2 | -3.731%
41 | Cn1cc(N2CC3(CCN(S(=O)(=O)C4CC4)C3)CC2=O)cn1 (stereo not drawn) | -15.9%
42 | Cc1nc(C)n(C2CCCN(C(=O)c3ccc4c(c3)COC4)C2)n1 (stereo not drawn) | -5.905%
43 | O[C@@H]1C[C@H]2CN(CC3CCCCC3)[C@H](Cc3ccccc3)CN2C1 | 87.27%
44 | Cc1cc(C)c(Cn2cncn2)cc1CN1CC[C@H]2CC[C@@H](C1)N2 | 27.46%
45 | O=S(=O)(c1ccc(F)cc1)N1CCN(CCCn2ccnc2)CC1 | 9.586%
46 | COc1ccc(N2CCC(NC(=O)c3ccc(C#N)cc3)CC2)cc1 | 89.14%
47 | Cc1cccc(NS(=O)(=O)c2cc3c(c(C(=O)O)c2)OCCO3)c1 | 105.7%
48 | CC(=O)N1CCC(c2c(CN(C)C)cnc3cc(C)nn23)CC1 | 74.12%
